PubChem BioAssay AID686934 (National Center for Advancing Translational Sciences (NCATS), 2013)
Records with an inconclusive call do not appear. Active and inactive are the calls of the source. The call rests on the fitted dose curve; in most records, active means well fitted curve in the direction sought with a large enough effect; inconclusive means small, poorly fitted or top-dose-only effect, or another doubt; inactive means no such curve, though single readings can be large or run the other way.

test: qHTS screen for small molecules that inhibit ELG1-dependent DNA repair: SAR in Cell-Based Luciferin Counter Assay; settings: cell-based luciferase counter-screen, luminescence; series mostly up to 45.7 µM
Excerpt: Cancer cells divide rapidly compared to normal cells in the body. During cell division, cancer cells need to duplicate their genome by DNA replication. The failure of genome duplication leads to cancer cells' death. Therefore, inhibitors of DNA replication could specifically kill cancer cells. Based on this concept, many chemotherapeutic agents were developed and have been used to treat cancer patients. However, there are a limited number of agents available in the clinical setting, and some of those that do exist have low efficacy and severe side effects. Therefore, if we can find the compounds that effectively block DNA replication either by directly damaging DNA or by inhibiting other cellular mechanisms, the options for cancer treatment will be broadened. With this in mind, we developed a quantitative high-throughput ELG1-luciferase reporter gene assay. Small molecules that specifically block ELG1 function in response to DNA damage can be identified by monitoring the suppression of luciferase activity. Since ELG1 defines a pathway for repairing DNA damage, agents blocking ELG1 function can be used to sensitize cancer cells to chemotherapeutic agents whose mechanism of action involves the induction of DNA damage. This assays is a counterscreen, that is more specifically, a cell-based luciferase assay following treatment with putative ELG1 antagonists to eliminate luciferase enhancers/inhibitors NIH Molecular Libraries Probe Production Network [MLPCN] NIH Chemical Genomics Center [NCGC] MLPCN Grant: R03 MH092164 Assay Provider: Kyungjae Myung, NHGRI, NIH
3 uL of substrate reagent will be pipetted into each well in 1536-well white, solid-bottom plates using a FRD dispenser, followed by addition of 23 nL of DMSO or compounds by pintool. After compound addition, 1 µL of luciferase will be added into the wells. The plates will be read in a ViewLux CCD-based plate reader.

SMILES | outcome
N#Cc1ccc(-c2ccc(-c3nc4ccccc4c(=O)[nH]3)o2)cc1 | inactive
O=c1[nH]c(=O)n([C@@H]2C[C@H](O)[C@H](CO)O2)cc1C(F)(F)F | inactive
O=C(Nc1ccccn1)c1sc2ccccc2c1Cl | inactive
CSc1ncnc2c1ncn2C1OC(CO)C(O)C1O (stereo not drawn) | inactive
CN(C)c1cccc(-c2ccnc(N3CCC(C(N)=O)CC3)n2)c1 | inactive
Cc1ccc2c(c1)C/C(=C/c1ccc(N(C)C)cc1)C2=O | inactive
O=C(/C=C/C#Cc1cccc(NS(=O)(=O)c2ccccc2)c1)NO | inactive
COc1ccc(-c2nc(-c3cccnc3)no2)cc1 | inactive
CC(=O)OCC1=C[C@H]2[C@@H]3C(C)(C)[C@]3(OC(C)=O)C[C@@H](C)[C@]2(O)[C@@H]2C=C(C)C(=O)[C@@]2(O)C1 | inactive
CCCCCn1ncc2c3sc(C)cc3n(C)c2c1=O | inactive
Cc1nc(Nc2nc3ccccc3o2)nc2c1CCCC2 | inactive
O=C1/C(=C/c2ccc(O)c(O)c2)Oc2ccccc21 | inactive
CC(C)C(=O)SCCCCCCC(=O)Nc1nc(-c2ccccc2)cs1 | inactive
ICC[n+]1csc2ccccc21 | inactive
CN(C)c1ccc(/C=C2\CCc3ccccc32)cc1 | inactive
O=C(Cc1ccc(OCCCc2ccccc2)cc1)NO | inactive
COc1ccccc1/C=C/c1nc2ccccc2s1 | inactive
CC(=O)Nc1sc2c(c1-c1nc3ccccc3s1)CCCNC2 | inactive
